Experimental data published in PubChem BioAssay AID2796 (The Scripps Research Institute Molecular Screening Center, 2010).
Among all 320,000 compounds or so, about 8,000 (2.5%) were called active. The sample as a whole holds a higher share of actives than the screen did. Unmarked numbers belong to inactive results. No stated cut-off is given here; in the data, active means activation above about 47%; inactive means the rest.

molecular target: Aryl hydrocarbon receptor (Homo sapiens) (UniProt P35869); experiment: AHR activators, primary screen, cell-based, luminescence, luciferase reporter, human (AID 2796); details: AHR-responsive luciferase reporter cells, at 5 µM, active compounds read high;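 further: 0% = vehicle wells and 100% = reference agonist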
Sequence (P35869 whole entry, looked up): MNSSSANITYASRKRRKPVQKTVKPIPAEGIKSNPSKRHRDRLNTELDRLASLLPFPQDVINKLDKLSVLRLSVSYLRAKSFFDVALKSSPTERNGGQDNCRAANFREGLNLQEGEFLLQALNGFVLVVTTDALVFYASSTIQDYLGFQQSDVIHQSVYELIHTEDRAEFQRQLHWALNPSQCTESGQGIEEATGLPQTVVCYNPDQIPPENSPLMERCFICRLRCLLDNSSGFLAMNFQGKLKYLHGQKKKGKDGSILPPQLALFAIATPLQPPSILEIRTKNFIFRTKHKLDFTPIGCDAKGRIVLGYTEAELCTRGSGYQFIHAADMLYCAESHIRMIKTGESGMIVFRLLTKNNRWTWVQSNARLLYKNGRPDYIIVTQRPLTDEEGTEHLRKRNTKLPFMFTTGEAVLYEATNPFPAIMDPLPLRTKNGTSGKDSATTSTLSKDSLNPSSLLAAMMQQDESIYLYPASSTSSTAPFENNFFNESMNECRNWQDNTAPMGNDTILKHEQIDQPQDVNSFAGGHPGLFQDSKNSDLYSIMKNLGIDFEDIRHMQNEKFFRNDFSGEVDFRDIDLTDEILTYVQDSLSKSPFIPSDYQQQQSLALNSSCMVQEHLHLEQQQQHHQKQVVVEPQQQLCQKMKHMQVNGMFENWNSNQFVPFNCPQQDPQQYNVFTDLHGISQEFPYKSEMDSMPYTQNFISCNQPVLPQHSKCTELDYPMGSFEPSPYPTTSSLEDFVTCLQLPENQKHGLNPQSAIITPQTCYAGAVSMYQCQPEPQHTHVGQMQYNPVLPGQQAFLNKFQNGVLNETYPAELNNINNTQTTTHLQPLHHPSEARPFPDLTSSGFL

SMILES | activation
CCSc1nc2c(c(=O)[nH]1)C(c1cccnc1)C(C(=O)OC(C)C)=C(C)N2 (stereo not given) | 0.13%
Cc1cccc(C(C)C)c1NC(=O)COC(=O)C1CC(=O)N(Cc2ccccc2)C1 (stereo not given) | 3.03%
C=CCN(c1ccccc1C(=O)NCC(=O)OCC)S(=O)(=O)c1ccc(C)cc1 | -1.83%
CC1CC(=O)Nc2ccccc2N1C(=O)COc1ccc2cc(Br)ccc2c1 (stereo not given) | 2.14%
CCOC(OCC)c1ccc(/C=C\c2nccc(N)n2)cc1 | 2.83%
CCOC(=O)C1(CCOc2ccccc2)CCN(Cc2cc(OC)cc(OC)c2)CC1 | 7.35%
CC(C)(C)OC(=O)C[C@@H]1C/C=C\C[C@@H](CC(=O)NCCO)C(=O)N[C@H](Cc2c[nH]c3ccccc23)COC1=O | 0.32%
CC(C)N(C(=O)CSc1nnc(NC2CC2)s1)c1ccccc1 | 7.53%
COc1nc(NCc2ccc(Cl)cc2)nc(OC)n1 | -1.92%
O=C(CCCN1C(=O)CSc2ncccc21)N1CCN(c2cccc(C(F)(F)F)c2)CC1 | 1.24%
CCCn1cc(S(=O)(=O)c2ccc(C)cc2)c(=O)c2cc(OCC)ccc21 | -2.12%
CC(C)NC(=O)CSc1ccccc1C(=O)NCc1ccc2c(c1)OCO2 | 1.44%
CCc1noc(C)c1C(=O)Nc1nc2ccc(OC)cc2s1 | 1.93%
CCCCOc1ccc(CSC(=N)N)cc1[N+](=O)[O-] | 15%
Cc1cc(C)nc(SCc2cn3c(C)cc(C)nc3n2)n1 | 7.09%
CC(C)Cn1c(CCC(=O)O)ccc1-c1cccs1 | -1.84%
COCCN(Cc1cc2cc3c(cc2nc1Cl)OCO3)C(=O)c1cccc(C)c1 | 11.9%
CCC(=O)Nc1nc(C)c(C(=O)Nc2cccc(Cl)c2)s1 | 7.61%
Cc1ccc(NC(=O)Nc2cccnc2)cc1 | 83.7% (active)
Cc1c(C(=O)Nc2ccccn2)oc2ccc(Br)cc12 | 49.7% (active)
COc1ccc(C(=O)NCC2CCCCC2)cc1S(=O)(=O)N1CCCC1 | 0.47%
CSc1ncccc1C(=O)NCC(c1ccco1)N1CCCCC1 (stereo not given) | 0.96%
O=C(Nc1ccc(OC(F)(F)F)cc1)c1ccc2c(c1)no[n+]2[O-] | 93.6% (active)
N#CC1=C(N)Oc2c(sc3ccccc23)C1c1ccco1 (stereo not given) | 74.7% (active)

SMILES | activation
CCOC(=O)c1c(C2CC2)csc1NC(=O)CSCc1c(C)noc1C | 74.2% (active)
CCOP(=O)(OCC)C(Nc1ccc([N+](=O)[O-])cc1)c1ccc(Cl)cc1 (stereo not given) | 0.69%
CCOC(=O)C1CCN(S(=O)(=O)c2c(C)noc2C)CC1 | -0.3%
Fc1ccc(CSc2nnc(-c3cc4c(s3)-c3ccccc3CC4)o2)cc1 | 51.6% (active)
Cc1nnc(SCC(=O)Nc2cccc(N)c2)n1-c1ccccc1 | 7.29%
CCC(CC)c1nnc(NC(=O)/C=C/c2ccco2)s1 | 46.2%
O=C(Nc1cnccn1)c1cccnc1 | 0.46%
CCOc1cccc(C(=O)Nc2nnc(-c3cccs3)s2)c1 | 37.1%
O=C(Nc1ccc(NC(=O)c2ccc3c(c2)OCO3)cc1)c1cccc(Cl)c1 | -2.05%
Cc1cc(=O)n2[nH]c(-c3sccc3-n3c(C)ccc3C)cc2n1 | 10%
Cc1ccc(C(=O)NC(=S)NCc2cccnc2)cc1 | 70.4% (active)
COc1cccc(-n2c(SCC(=O)NC3CCCCC3)nc3n[nH]c(C)c3c2=N)c1 | 104% (active)
COC(=O)CSc1ccc2nnc(CCNS(=O)(=O)c3ccc(C)cc3)n2n1 | 0.87%
CCCn1c(C(O)c2ccc(OCC)cc2)nc2ccccc21 (stereo not given) | 0.65%
COc1cc(/C=N/Nc2nn3cnnc3c3ccccc23)cc(OC)c1OC | 38.4%
Cc1ccc(NC(=O)c2cc3ccccc3o2)cc1 | 25.5%
Cc1c(C(=O)NCC(c2ccco2)N2CCCC2)oc2ccc(Cl)cc12 (stereo not given) | 91.5% (active)
COc1ccc(-c2[nH]nc(-c3ccccc3)c2-c2nc3ccccc3[nH]2)cc1 | 4.79%
CCOC(=O)N1CCC(Nc2c(NCCCN3CCN(CC)CC3)c(=O)c2=O)CC1 | 0.42%
Cc1ccc(N(C(=O)c2sc(C)nc2C)C(C(=O)NC(C)(C)C)c2ccncc2)cc1 (stereo not given) | -0.51%
COCCN(CCOC)S(=O)(=O)NC[C@H]1O[C@@H](n2cnc3c(N)ncnc32)[C@H](O)[C@@H]1O | 0.98%
COCCNC(=S)N/N=C/c1c(C)[nH]c2ccccc12 | 47.6% (active)
NS(=O)(=O)c1ccc(-c2ccc(/C=C3\SC(=O)NC3=O)o2)cc1 | 125% (active)
COC(=O)c1oc2ccc(Br)cc2c1NC(C)=O | 1.12%

SMILES | activation
CCCCC(=O)Nc1nc(C)c(-c2csc(Nc3ccc(Cl)cc3)n2)s1 | 49.2% (active)
COC(=O)[C@]1(C)N[C@H](CN(C)C(=O)c2ccc(C(C)(C)C)cc2)[C@@H]2C(=O)N(C)C(=O)[C@@H]21 | 0.09%
Cc1cc(=O)[nH]c(N/N=C/c2ccc3c(c2)OCCO3)n1 | 14.6%
CC(=O)NC(CC(=O)Nc1ccc(S(=O)(=O)N2CCOCC2)cc1)c1ccccc1 (stereo not given) | 0.88%
S=c1[nH]cc(-c2ccc(Cl)cc2)n1-c1ccccc1 | 6.37%
Cc1noc(C)c1S(=O)(=O)N(C)C[C@H]1Oc2c(NC(=O)Nc3ccc4c(c3)OCO4)cccc2C(=O)N([C@H](C)CO)C[C@@H]1C | 0.19%
Cc1ccc(NC(=O)c2cc(-c3ccccc3O)n[nH]2)cc1C | -2.85%
CCOCCCNc1nc(-c2ccccc2)nc2ccccc12 | 13.5%
O=C(Nc1ccc(NC(=O)c2cccs2)cn1)c1ccco1 | -2.71%
Cc1ccc(CN(CC(=O)NC2CCCCC2)C(=O)c2csnn2)cc1 | -0.48%
O=C1COc2ccc(C(=O)COC(=O)c3ccccc3Cl)cc2N1 | -0.97%
COc1ccc2oc(N)c(C=O)c(=O)c2c1 | -1.38%
Cn1nc(-c2ccccc2)c(-c2nc(-c3ccc(Cl)cc3)no2)c1Cl | -1.35%
Clc1cccc(Cl)c1Cn1nnc(-c2cccs2)n1 | 64.8% (active)
CCNC(=O)N(CC)C[C@H]1N[C@@](CC)(C(=O)OC)[C@H]2C(=O)N(Cc3ccccc3)C(=O)[C@@H]12 | -0.15%
Cc1c2cnn(-c3ccccc3)c(=O)c2c(C)n1CCCC(=O)N1CCN(C)CC1 | -2.09%
COc1ccc(CCNC(=O)c2ccc(CS(=O)(=O)c3ccc(Br)cc3)o2)cc1OC | 2.36%
NC(=O)c1oc2ccccc2c1NC(=O)Cc1ccccc1 | 0.99%
CC(C)(C)Nc1c(N)c(=O)oc2ccccc12 | -0.9%
O=C(Nc1cccnc1)c1ccc2c(c1)OCO2 | 51.4% (active)
COc1ccc(OC)c(-c2csc(NC(=O)COC(=O)C3CC3)n2)c1 | -1.02%
COC(=O)c1ccc(C(=O)NC2CC(C)(C)Cc3c2cnn3-c2ccc(F)cc2)nc1 (stereo not given) | -1.69%
c1ccc(-c2nccc(-c3ccc(-n4cnc5ccccc54)cc3)n2)nc1 | -6.06%
O=C(CN(Cc1ccc(Br)cc1)S(=O)(=O)c1ccccc1)NCc1ccncc1 | 1.87%

SMILES | activation
Cc1nnc2n1N=C(c1ccccc1)CS2 | 1.52%
OC(COCCC12CC3CC(CC(C3)C1)C2)CN1CCCCC1 (stereo not given) | 0.68%
O=c1c(/C=N/O)coc2ccc(Cl)cc12 | -0.55%
CN(Cc1cccc2ncccc12)C(=O)CC1C(=O)NCCN1Cc1ccc(F)cc1 (stereo not given) | -0.17%
O=C(Cc1ccc(F)cc1)N/N=C/c1ccc2c(c1)OCO2 | 42%
Clc1ccc(-c2csc(-c3ccncc3)n2)cc1 | 63.4% (active)
Cc1sc(NC(=O)c2ccc3ncsc3c2)c(C(N)=O)c1C | 5.88%
Cc1cc(C)c(C#N)c(Nc2cccc(Br)c2)n1 | 19.3%
COc1ccc2[nH]c(=O)c(CN(CC3CCCO3)C(=O)Nc3ccccc3)cc2c1 (stereo not given) | 0.61%
COc1ccc(CCNc2nc(C)cc(C)n2)cc1OC | 4.65%
O=C(CN1C(=O)NC(Cc2c[nH]c3ccccc23)C1=O)Nc1ccccc1C(F)(F)F (stereo not given) | -0.64%
COc1cccc(CN(C)CC2CCCN(CCc3ccc(Cl)cc3)C2)c1OC (stereo not given) | -2.92%
COc1ccccc1/C=C/C1=NC(=C\N(C)C)/C(=O)O1 | 57.2% (active)
O=C(c1ccc(Cl)cc1)n1cnc2ccccc21 | -0.68%
COc1ccc(/C=N\NC(=O)c2sc(N)nc2C)cc1OC | 77.3% (active)
Cc1nnc(NC(=O)/C=C/c2ccco2)s1 | 120% (active)
CS(=O)(=O)c1ccc2nc(NC(=O)c3ccc(Cl)nc3)sc2c1 | -5.2%
CCOC(=O)N1CCC(N2Cc3cccc(C(=O)Nc4ccc(S(=O)(=O)N(CC)CC)cc4)c3C2=O)CC1 | -1.91%
COC(=O)Cn1nc(-c2ccccc2)c2cc(Cl)ccc21 | 1.76%
O=c1cc(Cn2nnc(-c3ccc(Cl)cc3)n2)nc2sccn12 | 3.29%
CC1(C)CC(CC(=O)O)C(=O)O1 (stereo not given) | -2.54%
CCS(=O)(=O)c1ccc(O)c(NC(=O)COc2ccc(Cl)cc2)c1 | -3.28%
Cc1ccc2occ(/C=N/NC(=O)c3ccccc3C)c(=O)c2c1 | 6.34%
